This is a sample that favours compounds with a hit; in the whole collection about 4.9% have one here.
Platelet DG rel: platelet dense granule release activity | actives 0.22% (n = 300,000) | inhibition, %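 (compounds screened at 7.5 µM in platelet-rich plasma)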 | human platelet-rich plasma, SFLLRN dense granule ATP release, luminescence;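 active means mean replicate score, as percent of positive control, at or above 50; inconclusive means mean below 50 but at least one replicate at or above 50; inactive means mean and every replicate below 50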
MPTP block: permeability transition pore inhibition; isolated mouse mitochondria, Ca2+ swelling absorbance, 30 min; inhibition, % at 10 µM; actives 1.4% (n = 360,000); AID 602449;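 active means inhibition of 50% or more, scaled per plate between neutral and stimulator controls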
HSP90 refold inh: HSP90 refolding inhibition in rabbit reticulocyte lysate; luciferase refolding luminescence, 3 h; inhibition, % at 5.6 µM; actives 0.91% (n = 290,000);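 active means inhibition above the screen-wide mean plus 3 SD, computed separately per campaign, cut at about 16% in these data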;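 further: inhibitors lower the luminescence because luciferase stays unfolded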
dFosB act: mouse delta FosB homodimer activation; P13346; purified delta FosB, TAMRA-CDK5 oligo fluorescence polarization; percent of positive-control signal above neutral wells; activation, % at 25 µM; actives 0.99% (n = 340,000); AID 493131;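 active means mean activation above about 17%, with every replicate also reaching it, limit read from the data, passing the limit was not always enough; inconclusive means only one of the two conditions met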
Target sequence (P13346 whole entry, looked up): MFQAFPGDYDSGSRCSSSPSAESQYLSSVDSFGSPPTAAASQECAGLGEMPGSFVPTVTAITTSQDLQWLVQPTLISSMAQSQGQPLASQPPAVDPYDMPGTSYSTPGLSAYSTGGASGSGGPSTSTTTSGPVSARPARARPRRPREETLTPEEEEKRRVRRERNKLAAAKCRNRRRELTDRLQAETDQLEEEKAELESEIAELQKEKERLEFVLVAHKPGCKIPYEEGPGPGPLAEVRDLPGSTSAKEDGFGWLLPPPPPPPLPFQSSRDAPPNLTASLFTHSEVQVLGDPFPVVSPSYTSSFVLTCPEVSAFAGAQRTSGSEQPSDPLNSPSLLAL
HSF1 inhib: HSF1 inhibition; activity change, negative = inhibition, % at 7.5 µM (by protocol); NIH3T3-HGL HSE-luciferase, MG132-induced, luminescence 8 h; stronger effect = lower value; AID 2098; actives 0.77% (n = 300,000);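 active means more than half of replicate wells show activity change below -50%, luminescence cut by over half; inconclusive means some wells, but at most half, below -50%; inactive means no replicate well below -50%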;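 further: luciferase reports HSF-1 transcriptional activity via heat shock element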
HSF-1 act: increases HSF-1 driven luciferase reporter signal | activation, % at 9 µM | AID 504408 | NIH3T3-HGL HSF-1 luciferase reporter, MG132, 8 h; 100% = twice DMSO control signal | actives 1.7% (n = 300,000);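 active means mean replicate activation of at least 50% with a set share of replicates each reaching 50%; inconclusive means only one of those two conditions met; inactive means mean below 50% and too few replicates reaching it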
A number is an active result; - = inactive; ? = inconclusive; . = no result given.

SMILES	Platelet DG rel	MPTP block	HSP90 refold inh	dFosB act	HSF1 inhib	HSF-1 act
Cc1cc(C)cc(NS(=O)(=O)c2ccc(NC(=S)Nc3ccccc3)cc2)c1	-	-	-	-	-	-
CC(=O)Oc1ccccc1Cn1c(C)c(C(=O)NCc2ccccc2C(F)(F)F)sc1=O	.	-	.	.	.	.
O=C(CSc1nc(C2CCCCC2)nc2ccccc12)NCc1ccco1	-	-	-	-	-	59
C(#Cc1ccccc1)CN1CCN(c2ccccn2)CC1	.	-	-	-	-71.6	-
CCn1c(SCC(N)=O)nnc1C(C)C	-	-	-	-	-	-
Cc1ccc2nc(NC(=O)C3CCN(S(=O)(=O)c4cccs4)CC3)sc2c1	-	-	-	33	-	-
CCCCOc1ccc2c(c1)C(=O)c1cc(O)ccc1-2	-	-	-	-	-	64
O=C(c1ccc2c3n(nc2c1)-c1ccccc1CO3)N1CCOCC1	51.2	-	.	-	-	-
CCN(c1ccccc1)S(=O)(=O)c1ccc(Cl)c(NC(=O)COC(=O)c2cccc(OC)c2O)c1	-	-	-	-	-	59.0
Cc1ccccc1NC(=O)CSc1nc(Nc2ccccc2)nc(N2CCOCC2)n1	-	-	-	-	-	74
COc1ccccc1CNC(=O)C1CCC(CNc2c(N3CCC(C)CC3)c(=O)c2=O)CC1 (stereo not drawn)	-	-	-	-	-	-
CCOC(=O)c1ccc(N=c2sc(C(=O)OC)cc(=O)n2Cc2ccco2)cc1	-	-	-	-	-	107.0
CC(OC(=O)CNC(=O)c1ccc2ccccc2c1)C(=O)N(C)C1CCCCC1 (stereo not drawn)	-	-	.	-	-	-
COc1cc(C2c3c(oc4ccccc4c3=O)C(=O)N2Cc2ccco2)ccc1O (stereo not drawn)	-	-	-	-	-	-
O=C(N/N=C/c1cccnc1)c1ccc(NC(=O)c2cccc(Cl)c2)cc1	-	-	-	46	-	-
O=C(CCl)N1CCN2C(=O)c3ccccc3C12c1ccc(Cl)cc1 (stereo not drawn)	-	-	-	-	-	76
CC(=O)n1c2c(c3ccccc31)OC(N)=C(C#N)C2c1cccc(Cl)c1Cl (stereo not drawn)	-	-	-	-	-	74.3
COc1ccc(NC(=O)C#Cc2ccccc2)cc1	-	-	-	-	-	54
Cc1ccc(-c2nc3ccccc3[nH]2)s1	59	-	-	-	-	51
CCc1ccc(OCCn2cccn2)cc1	-	-	-	-	-	-
CCN(CC)c1ccc(/C=N/NC(=O)CNC(=O)C2COc3ccccc3O2)c(O)c1 (stereo not drawn)	-	-	-	-	-	-
Cc1cccnc1NC(=S)NC(=O)/C=C/c1ccccc1	-	-	-	-	-	56
COc1ccc(NC(=O)c2sccc2C)c([N+](=O)[O-])c1	-	-	-	-	-	74
O=C(COc1ccccc1)Nc1ccncc1	-	-	-	-	-	-
Cc1ccc(C(=O)Nc2ccc3ccccc3n2)cc1	-	-	-	-	-	58
SMILES	Platelet DG rel	MPTP block	HSP90 refold inh	dFosB act	HSF1 inhib	HSF-1 act
CCN(C(=O)CSc1n[nH]c(-c2ccc(OC)cc2)n1)c1c(N)n(Cc2ccccc2)c(=O)[nH]c1=O	.	-	.	-	.	.
O=C(Nc1cccc2cccnc12)c1ccccc1Cl	-	-	.	.	-	90.8
Brc1ccc2c(c1)C(c1cccnc1)=NNC(c1cccs1)=N2	-	-	-	-	-	64
Cc1ccc(NC(=O)c2sc(N)nc2-c2ccc([N+](=O)[O-])cc2)c(C)c1	-	-	-	-	-	63
O=C(COC(=O)c1cccc(S(=O)(=O)N2CCCC2)c1)Nc1ccccc1Cl	.	-	.	-	.	.
Cc1cccc(OCC(=O)Nc2nonc2NC(=O)COc2cccc(C)c2)c1	-	-	-	-	-	-
N/C(=N\OC(=O)C(c1ccccc1)c1ccccc1)c1ccccn1	-	-	-	-	-	73
CN(C)c1ccc(/C=N/NC(=S)NCc2ccccc2)cc1	-	-	-	-	-	55
Cc1cccc2sc(N(CCCN(C)C)C(=O)c3nc4ccccc4s3)nc12	-	-	-	-	-	-
O=S(=O)(Nc1ccc(Cc2ccncc2)cc1)c1ccc(Cl)c(Cl)c1	-	-	-	-	-	-
COc1cc([C@@H]2Oc3cc(C4Oc5cc(O)cc(O)c5C(=O)[C@H]4O)ccc3O[C@H]2CO)ccc1O (stereo partly drawn)	.	-	.	-	.	.
COC(=O)CCC(=O)N1CCC(CCC(=O)NCc2ccc(F)cc2)CC1	-	-	-	-	-	-
N/C(=N\OC(=O)COc1ccc(Br)cc1)c1cccnc1	-	-	-	-	-	57
Cc1[nH]c2ccccc2c1C(=O)/C=C/c1ccccc1	-	-	-	-	-	70.3
CN(C)c1ccc(/C=C/c2c([N+](=O)[O-])c(=O)n(C)c(=O)n2C)cc1	-	-	-	-	-	-
CCn1c(SCC(=O)c2ccc(Cl)cc2)nnc1-c1ccoc1C	-	-	-	-	-	75
COc1cc2oc(=O)cc(CN3CCN(C(C)=O)CC3)c2cc1Cl	.	-	.	.	.	.
c1ccc(SCc2cc(-c3ccccc3)no2)cc1	-	-	-	-	-	67.3
CN(C)S(=O)(=O)c1ccc(NC(=O)CCCNC(=O)c2ccc(Cl)cc2)cc1	-	-	-	-	-	-
C#CCOCCOCCOCCNc1nc(N2CCOCC2)nc(N2CCN(C(=O)[C@H](Cc3cc4ccccc4[nH]3)n3cc([C@@H](N)CC(C)C)nn3)CC2)n1	-	-	-	-	-	-
CCOC(=O)c1ccc2nc(NC(=O)c3ccco3)sc2c1	-	-	-	-	-	69.4
NS(=O)(=O)c1ccc(NC(=O)CNC(=O)c2ccc3c(c2)OCO3)cc1	.	-	.	-	.	.
Cc1ccc(/C=C2\Oc3cc(OC(=O)N4CCOCC4)ccc3C2=O)cc1	-	-	-	-	-	92
C/C(CC(=O)Nc1ccc(Cl)cc1C(F)(F)F)=N\NC(=O)c1cccs1	-	-	-	-	-	65
O=c1nc(/C=C/c2cc([N+](=O)[O-])ccc2Cl)cc(C(F)(F)F)[nH]1	-	-	-	-	-	75
CCCNC(=O)C1(C)CCCN(C(=O)c2ccc3sccc3c2)C1 (stereo not drawn)	.	-	.	.	.	.
O=C(N/N=C/c1ccc(Br)o1)c1ccc2c(c1)OCCO2	-	-	-	-	-79	-
Cc1cccc(N(C(=O)c2snc(C(N)=O)c2N)C(C(=O)NCC2CCCO2)c2ccc3ncccc3c2)c1 (stereo not drawn)	-	-	-	-	-	-
COc1ccc(/C=C/C(O)=C2/C(=O)N(C)C3(C)CC2c2ccccc2O3)cc1 (stereo not drawn)	-	-	-	-	-	65
Cc1ccc2nc(NC(=O)C3CCN(S(=O)(=O)c4cccnc4)CC3)sc2c1	-	-	-	-	-	-
